Screening data from PubChem BioAssay.
Only some compounds are listed: those with a hit (about 4% of all), similar ones and a draw of the others.
ERAP1 inh – blocks human ERAP1 aminopeptidase activity | recombinant ERAP1, Leu-AMC fluorescence, 60 min | inhibition, % at 10.7 µM | 340,000 tested, 0.15% active | AID 652197;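 active means mean replicate inhibition of at least 30%, or all replicates individually reaching that 30% level; inactive means mean below 30% and not every replicate reaching it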;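 further: 0% = neutral control wells and 100% = L-leucinethiol positive control wells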
Target sequence (Q9NZ08 whole entry, looked up): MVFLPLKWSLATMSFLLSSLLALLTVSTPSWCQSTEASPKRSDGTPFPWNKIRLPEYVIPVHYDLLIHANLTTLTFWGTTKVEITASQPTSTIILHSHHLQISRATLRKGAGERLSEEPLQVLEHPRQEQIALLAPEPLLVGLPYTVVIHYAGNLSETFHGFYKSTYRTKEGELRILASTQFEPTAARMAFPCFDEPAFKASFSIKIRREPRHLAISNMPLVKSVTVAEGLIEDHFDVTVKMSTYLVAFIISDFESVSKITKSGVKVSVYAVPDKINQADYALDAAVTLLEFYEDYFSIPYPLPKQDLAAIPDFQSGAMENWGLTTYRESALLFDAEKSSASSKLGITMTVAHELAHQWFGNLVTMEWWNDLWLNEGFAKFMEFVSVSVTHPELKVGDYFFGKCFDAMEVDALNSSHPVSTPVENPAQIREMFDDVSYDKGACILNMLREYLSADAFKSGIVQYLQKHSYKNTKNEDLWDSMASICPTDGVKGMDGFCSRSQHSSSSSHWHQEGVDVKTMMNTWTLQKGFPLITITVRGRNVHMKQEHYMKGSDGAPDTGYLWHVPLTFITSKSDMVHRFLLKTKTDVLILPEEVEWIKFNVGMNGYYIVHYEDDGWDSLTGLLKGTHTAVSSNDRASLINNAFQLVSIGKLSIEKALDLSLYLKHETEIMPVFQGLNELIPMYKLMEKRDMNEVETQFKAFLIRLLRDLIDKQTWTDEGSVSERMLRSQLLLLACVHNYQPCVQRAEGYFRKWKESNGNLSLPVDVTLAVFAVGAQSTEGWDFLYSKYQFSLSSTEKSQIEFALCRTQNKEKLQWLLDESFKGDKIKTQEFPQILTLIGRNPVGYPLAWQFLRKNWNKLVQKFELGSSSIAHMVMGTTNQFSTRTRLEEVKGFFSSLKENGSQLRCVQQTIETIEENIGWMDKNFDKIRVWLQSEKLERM
AF4-AF9 inh – blocks AF4 peptide binding to human AF9. P42568. AlphaScreen, biotin-AF4 peptide binding to FLAG-AF9. inhibition, % at 10 µM. 350,000 tested, 0.47% active;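 active means every replicate reaching a set inhibition limit, whatever the replicate mean, cut at about 25% in these data; inconclusive means mean inhibition reaches that limit but some replicates miss it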;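 further: 0% = plate neutral control median and 100% = total signal loss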
RAD52 anneal inh – inhibitors of human RAD52 DNA annealing | 360,000 tested, 0.46% active | P43351 | inhibition, % at 18.7 µM | AID 651710 | recombinant RAD52 DNA annealing, FRET fluorescence;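 active means every replicate showing at least 50% inhibition; inconclusive means mean inhibition at least 50% but not in every replicate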
FGF22 binding – shifts melting point of recombinant human FGF22 | Q9HCT0 | recombinant FGF22 thermal shift, SYPRO orange fluorescence; percent of sucrose octasulfate shift, DMSO zero | activity (Tm shift, normalised), % at 9.99 µM | 340,000 tested, 1.5% active | AID 651658;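 active means mean Tm shift, scaled 0 neutral to 100 positive control, at about 1.3% or above, every replicate too, limit read from the data; inconclusive means no clear call, values can overlap the other calls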
DENV2 CPE rescue – DENV2-induced cell death inhibition | DENV2-infected cells, cytopathic effect rescue, plate reader | CPE inhibition, % at 9.99 µM | 350,000 tested, 1.7% active | AID 651640; in the data active means CPE inhibition above about 20%, passing the limit was not always enough; inconclusive means no clear call, values can overlap the other calls; tested in BHK-21 cells;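 further: 0% = median of neutral control wells and 100% = median of positive control wells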
* hit, by the source's call.

`CCNC(=O)C[C@H]1C=C[C@@H](NC(=O)NC2CCCCC2)[C@H](CO)O1` gave ERAP1 inh -4.7, AF4-AF9 inh -2.8, RAD52 anneal inh -7.7, FGF22 binding -0.2 and DENV2 CPE rescue -2.8.
`Cc1noc(C)c1S(=O)(=O)Nc1ccc2c(c1)C(=O)N([C@@H](C)CO)C[C@@H](C)[C@H](CN(C)C(=O)CCCN(C)C)OCCCC[C@H](C)O2` gave FGF22 binding 0.0.
`CC=Cc1ccc2n(c1=O)C[C@@H]1[C@@H](CO)[C@H](C(=O)NCC)[C@H]2N1Cc1nccs1` (mixture of isomers) gave ERAP1 inh 1.6, AF4-AF9 inh 0.7, RAD52 anneal inh -9.8, FGF22 binding 0.0 and DENV2 CPE rescue -2.1.
Cc1cccc(NC(=O)Nc2ccc(Cl)cc2)n1 was read as ERAP1 inh -0.3, AF4-AF9 inh -0.4, RAD52 anneal inh -8.5, FGF22 binding 0.0 and DENV2 CPE rescue 2.1.
For O=C(Nc1cccc(-c2nnc(-c3ccco3)o2)c1)c1ccccc1 the results were ERAP1 inh -8.6, AF4-AF9 inh 2.6, RAD52 anneal inh -16.1, FGF22 binding 43.1* and DENV2 CPE rescue 4.9.
For COc1ccc(C(CCN2CCCC(C)C2)c2c(OC)cc(OC)c3c(-c4ccccc4)cc(=O)oc23)cc1 (stereo not drawn) the results were AF4-AF9 inh 27.3*, RAD52 anneal inh 1.8, FGF22 binding 0.1 and DENV2 CPE rescue inconclusive.
CCCC12CN3CC(C)(CN(C1)C3c1ccc([N+](=O)[O-])o1)C2=O (stereo not drawn) was read as ERAP1 inh 3.3, RAD52 anneal inh -3.9, FGF22 binding 0.1 and DENV2 CPE rescue 5.7.
COc1ccc(Cc2c(-c3ccccc3)nc3c(C)cc(Br)cn23)c(C)c1 was read as ERAP1 inh 7.3, AF4-AF9 inh -1.3, RAD52 anneal inh -25.4, FGF22 binding 0.0 and DENV2 CPE rescue -9.2.
`CC(C)CC#Cc1ccc2c(c1)O[C@@H](CN(C)Cc1cncnc1)[C@H](C)CN([C@@H](C)CO)S2(=O)=O` gave ERAP1 inh 0.6, AF4-AF9 inh 8.4, RAD52 anneal inh 3.9, FGF22 binding -0.7 and DENV2 CPE rescue 23.9*.
For O=C(CCCCCCCC(=O)NNC(=O)Nc1ccccc1)NNC(=O)Nc1ccccc1 the results were ERAP1 inh 5.8, AF4-AF9 inh 0.8, RAD52 anneal inh -12.0, FGF22 binding 0.1 and DENV2 CPE rescue 115.2*.
For Cc1cccn2c(=O)c3cc(C(=O)NCC4CCCO4)c(=N)n(CC4CCCO4)c3nc12 (stereo not drawn) the results were ERAP1 inh 82.2*, AF4-AF9 inh -3.1, RAD52 anneal inh 16.5, FGF22 binding -0.2 and DENV2 CPE rescue inconclusive.
Screening COc1ccc(CN(C)C[C@@H]2Oc3ccc(NC(=O)Nc4ccc(C(F)(F)F)cc4)cc3C(=O)N([C@H](C)CO)C[C@@H]2C)cc1 returned ERAP1 inh -2.1, AF4-AF9 inh 3.4, RAD52 anneal inh 5.8, FGF22 binding 0.3 and DENV2 CPE rescue 28.6*.
`COc1ccc(NC(=O)CN(C)CC(=O)Nc2ccc(Cl)c(S(=O)(=O)N(C)C)c2)cc1` gave ERAP1 inh -2.7, AF4-AF9 inh 2.7, RAD52 anneal inh -15.2, FGF22 binding 43.1* and DENV2 CPE rescue 8.0.
`O=C(NC1CCCCC1)N[C@H]1C=C[C@@H](CC(=O)N2CCOCC2)O[C@@H]1CO` gave ERAP1 inh 1.1, AF4-AF9 inh -6.0, RAD52 anneal inh 3.7, FGF22 binding 0.2 and DENV2 CPE rescue 107.9*.
COc1ccc(-c2nc3c4ccccc4ccn3c2Cc2cccc(Cl)c2)cc1OC was read as ERAP1 inh -1.4, AF4-AF9 inh 0.9, RAD52 anneal inh -85.5, FGF22 binding 0.8 and DENV2 CPE rescue 75.8*.
Screening O=C(C[C@H]1CC[C@@H]2[C@H](COC[C@@H](O)CN2Cc2ccccc2F)O1)NCc1ccccc1F returned ERAP1 inh -1.1, AF4-AF9 inh 0.4, RAD52 anneal inh 9.3, FGF22 binding 0.3 and DENV2 CPE rescue -3.4.
For COc1ccc(S(=O)(=O)N(C)C[C@@H]2Oc3ccc(NC(=O)Cn4cnnn4)cc3CC(=O)N([C@H](C)CO)C[C@@H]2C)cc1 the results were ERAP1 inh -0.2, AF4-AF9 inh 0.0, RAD52 anneal inh -13.0, FGF22 binding 0.3 and DENV2 CPE rescue -1.2.
`Clc1ccc(-c2cc(COc3ccccc3)on2)cc1` gave ERAP1 inh 4.1, AF4-AF9 inh -3.3, RAD52 anneal inh -1.0, FGF22 binding 43.3* and DENV2 CPE rescue -2.1.
NCCNc1ccc2nnnn2n1 was read as ERAP1 inh 2.2, AF4-AF9 inh -1.2, RAD52 anneal inh -16.7, FGF22 binding 43.3* and DENV2 CPE rescue -7.4.
O=C(CN1CCCCC1)Nc1ccc(S(=O)(=O)c2ccc(NC(=O)CN3CCCCC3)cc2)cc1 was read as ERAP1 inh -3.9, AF4-AF9 inh 5.7, RAD52 anneal inh -6.5, FGF22 binding 43.7* and DENV2 CPE rescue 2.2.
`Cc1noc(C)c1NC(=O)N(C)C[C@@H]1Oc2ccc(NC(=O)Nc3cccc4ccccc34)cc2C(=O)N([C@@H](C)CO)C[C@@H]1C` gave ERAP1 inh -3.1, AF4-AF9 inh -5.3, RAD52 anneal inh 7.1, FGF22 binding -0.2 and DENV2 CPE rescue 12.1.
Screening CC(C)C#Cc1ccc([C@H]2[C@H]3CN(CC4CC4)CCCCN3[C@H]2CO)cc1 returned ERAP1 inh -1.6, AF4-AF9 inh 5.4, RAD52 anneal inh -10.0, FGF22 binding -0.3 and DENV2 CPE rescue 7.4.
For COc1ccccc1CNC(=O)C[C@H]1C=C[C@H](NC(C)=O)[C@@H](CO)O1 the results were ERAP1 inh 1.7, AF4-AF9 inh -1.7, RAD52 anneal inh -10.0, FGF22 binding -0.2 and DENV2 CPE rescue -2.6.
`C[C@@H]1CN([C@H](C)CO)C(=O)c2cc(NC(=O)Nc3ccc(F)cc3)ccc2O[C@@H](C)CCCCO[C@H]1CN(C)Cc1ccc2c(c1)OCO2` gave ERAP1 inh -0.4, AF4-AF9 inh 18.9, RAD52 anneal inh 15.8, FGF22 binding -0.5 and DENV2 CPE rescue -10.3.
For C[C@@H]1CCCCO[C@H](CN(C)C(=O)Nc2ccc3c(c2)OCO3)[C@H](C)CN([C@@H](C)CO)C(=O)c2cc(NC(=O)Nc3ccccc3)ccc2O1 the results were ERAP1 inh -0.8, AF4-AF9 inh 5.1, RAD52 anneal inh 2.2, FGF22 binding 0.0 and DENV2 CPE rescue 23.0*.
